Assay results published in PubChem BioAssay (EPA / NIEHS).
Where “and” joins values, the source holds several entries; their conditions need not be identical. Equal values may be shown once. Where a structure was tested more than once in an assay, its records may differ in their call. Calls of active or inactive are those of the source. How the source made its calls: active means hit-call score of the fitted dose curve at least 0.9, where 1 is the maximum; inactive means score below 0.9.

assay: CCTE_Shafer_MEA_acute_synchrony_index: CCTE's Neural Acute Assay for Synchrony, Shafer Lab (AID 2284027);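 further: fitted for loss of signal so actives lower synchrony relative to DMSO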
Protocol: CCTE_Shafer_MEA_acute assay is conducted using Axion Biosystems 48 well microelectrode array (MEA) plates and Maestro recording system. Each well of the MEA plate contains a grid of 16 microelectrodes embedded in the culture surface. Electrically active cells, such as neurons, can be cultured over the electrodes, and electrical activity in these cells can be recorded extracellularly. The spontaneous firing of neurons is captured from each electrode on a microsecond timescale providing both temporally and spatially precise data. […] The CCTE_Shafer_MEA_acute assay uses primary cultures of rat cortical neurons. As these cultures mature over time, neural networks develop functional activity and form cohesive networks in which electrical activity can be highly coordinated. Baseline 40-minute recordings are made on days post-plating 13 or 15, followed by a secondary 40-minute recording after chemical exposure.CCTE_Shafer_MEA_acute_synchrony_index is a component of the CCTE_Shafer_MEA_acute assay. It measures the synchrony of the neural network as a unitless measure between 0 (low synchrony) to 1 (high synchrony) during a recording in a microelectrode array (MEA) using Axion Biosystems Maestro 768 channel amplifier with the AxIS adaptive spike detector. The recordings before and after chemical treatment are used to calculate a percent change in the synchrony index in each well.Data from the assay component CCTE_Shafer_MEA_acute_synchrony_index was analyzed into 1 assay endpoint. This assay endpoint, CCTE_Shafer_MEA_acute_synchrony_index, was analyzed in the negative analysis fitting direction relative to DMSO as the negative control and baseline of activity. Using a type of functional reporter, gain or loss-of-signal activity can be used to understand electrical activity.
Spontaneous activity in the cortical cultures was recorded using an Axion Biosystems Maestro 768 channel amplifier and Axion Integrated Studios (AxIS) v1.8 (or later) software. The amplifier recorded from all channels simultaneously (gain = 1200 x; sampling rate = 12.5 kHz/channel): raw signals were filtered with a Butterworth band-pass filter (300-5000 Hz), which filters out slower local field potentials leaving only fast potentials, i.e., "spikes", arising from extracellular currents associated with action potentials (Pine 2006; Wheeler and Nam 2011). On-line spike detection of filtered signals was conducted with the AxIS adaptive spike detector, using a threshold of 8x the root mean squared (rms) noise on each channel. Any electrodes with rms noise levels greater than 5 uV were grounded (e.g., no data were recorded). Once grounded, an electrode was grounded for the duration of the experiment. All recordings were conducted at 37 C. Wells were deemed usable if on the day of the exposure >/= 10 electrodes were active (defined as >/= 5 spikes/min). On DIV 13 or 15, a minimum of three wells from one cortical culture preparation were treated with each compound (0.03-40 uM). Prior to recording baseline activity, each mwMEA plate was placed in the Maestro at 37 C and allowed to sit for 20 min while firing rates stabilized. Baseline activity (40 min) was recorded before the addition of each compound. An additional 40 min of spontaneous activity was recorded in the presence of each compound. Changes in network parameters relative to baseline were assessed following compound treatment.

| SMILES | AC50 | outcome |
| --- | --- | --- |
| CC(C)=CC1C(C(=O)OCN2C(=O)C3=C(CCCC3)C2=O)C1(C)C (stereo not given) | 25.1 µM (active) |  |
| COc1cc(OC)nc(Sc2cccc(Cl)c2C(=O)O)n1 |  | inactive |
| N#CSCSC#N | 28.4 µM (active) |  |
| O=C(O)c1cc(Oc2ccc(C(F)(F)F)cc2Cl)ccc1[N+](=O)[O-] |  | inactive |
| CN1COCN(Cc2cnc(Cl)s2)C1=N[N+](=O)[O-] |  | inactive |
| FC(F)C(F)(F)OCC(Cn1cncn1)c1ccc(Cl)cc1Cl (stereo not given) |  | inactive |
| COP(=O)(NC(C)=O)SC (stereo not given) | 0.804 µM (active) | inactive |
| CC(=NC#N)N(C)Cc1ccc(Cl)nc1 |  | inactive |
| CCc1cnc(C2=NC(C)(C(C)C)C(=O)N2)c(C(=O)O)c1 (stereo not given) |  | inactive |
| CCOP(=S)(OCC)Oc1ccc2c(C)c(Cl)c(=O)oc2c1 | 6.95 µM (active) |  |
| CN(C)[C@@H]1C(=O)C(C(N)=O)=C(O)[C@@]2(O)C(=O)C3=C(O)c4c(O)cccc4[C@@](C)(O)[C@H]3[C@H](O)[C@@H]12 |  | inactive |
| COP(=O)(OC)C(O)C(Cl)(Cl)Cl (stereo not given) |  | inactive |
| CCOP(=S)(OCC)SCCSCC |  | inactive |
| C=C(C)[C@H]1Cc2c(ccc3c2O[C@@H]2COc4cc(OC)c(OC)cc4[C@@H]2C3=O)O1 | 20 µM (active) |  |
| C[N+]1(C)CCCCC1 |  | inactive |
| CCc1cccc(C)c1N(C(=O)CCl)C(C)COC (stereo not given) | 8.13 µM (active) |  |
| CCOP(=O)(NC(C)C)Oc1ccc(SC)c(C)c1 (stereo not given) |  | inactive |

| SMILES | AC50 | outcome |
| --- | --- | --- |
| CC1=NNC(=O)N(/N=C/c2cccnc2)C1 |  | inactive |
| CCOC(=O)CC(SP(=O)(OC)OC)C(=O)OCC (stereo not given) |  | inactive |
| Cc1ccn2nc(S(=O)(=O)Nc3c(F)cccc3F)nc2n1 |  | inactive |
| CNC(=O)ON=C(SC)C(=O)N(C)C |  | inactive |
| CN(C)NC(=O)CCC(=O)O |  | inactive |
| Nc1c(Cl)cc([N+](=O)[O-])cc1Cl | 32.8 µM (active) |  |
| CC(C)[C@H](C(=O)O[C@H](C#N)c1cccc(Oc2ccccc2)c1)c1ccc(Cl)cc1 | 1.01 µM (active) |  |
| CC(COc1ccc(Oc2ccccc2)cc1)Oc1ccccn1 (stereo not given) | 20 µM (active) |  |
| C#CCC1=C(C)C(OC(=O)C2C(C=C(C)C)C2(C)C)CC1=O (stereo not given) | 17.8 µM (active) |  |
| CON=C(C(=O)OC)c1ccccc1CON=C(C)c1cccc(C(F)(F)F)c1 | 2.25 µM (active) |  |
| CC(C)N(C(=O)SCC(Cl)=C(Cl)Cl)C(C)C | 20 µM (active) and 19 µM (active) |  |
| O=[N+]([O-])c1cc(C(F)(F)F)c(Cl)c([N+](=O)[O-])c1Nc1ncc(C(F)(F)F)cc1Cl | 0.481 µM (active) |  |
| CCOP(=S)(Oc1cnc(C(C)(C)C)nc1)OC(C)C (stereo not given) | 31 µM (active) |  |
| C[Si](Cn1cncn1)(c1ccc(F)cc1)c1ccc(F)cc1 | 4.26 µM (active) |  |
| CSC1=N[C@@](C)(c2ccccc2)C(=O)N1Nc1ccccc1 | 20 µM (active) and 22.8 µM (active) |  |
| CC[C@H](C)[C@H]1O[C@]2(C=C[C@@H]1C)C[C@@H]1C[C@@H](C/C=C(\C)[C@@H](O[C@H]3C[C@H](OC)[C@@H](O[C@H]4C[C@H](OC)[C@@H](NC)[C@H](C)O4)[C@H](C)O3)[C@@H](C)/C=C/C=C3\CO[C@@H]4[C@H](O)C(C)=C[C@@H](C(=O)O1)[C@]34O)O2 | 37.6 nM (active) and 751 nM (active) |  |
| CCCOCC(=Nc1ccc(Cl)cc1C(F)(F)F)n1ccnc1 | 2.69 µM (active) |  |
